Here are results for 21 molecules from PubChem BioAssay (NCI).

This is part of a sample that, as a whole, favours compounds with a hit. Of some 83,000 tested, about 20% had one in any assay.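 Values shown are percent growth following 48 h exposure of cells in 96-well plates to a single concentration of compound; below 10 was considered active.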 Values without a mark were called inactive. Active and inactive are the calls of the source.

Common to all, as to test: NCI-60 one-dose screen, 48 h (100 = growth as untreated, 0 = no growth, -100 = all killed)
Conditions in all cases: 10 µM unless noted

Experiment [1] deals with DU-145 prostate.
Experiment [2] has as its system K-562 leukemia.
Experiment [3] concerns MALME-3M melanoma.
Experiment [4] has as its system MDA-MB-231 breast.
The test system of experiment [5] is RXF 393 renal.
The test system of experiment [6] is SF-268 CNS.
For experiment [7], the system named is SF-295 CNS.
Experiment [8] concerns SF-539 CNS.
The test system of experiment [9] is UACC-257 melanoma.
Experiment [10] concerns M14 melanoma.

As to `CNC(=O)c1c(NC(=O)c2ccc(C(F)(F)F)cc2)sc2c1CCC(=O)C2`, the growth in [1] is 29%; in experiment [2], 7.84% (active); in experiment [3], -9.54% (active); in experiment [4] it was -37.1% (active); in experiment [5], -7.89% (active); in [6] it was 9.61% (active). In addition, the growth was -9.06% (active) in experiment [7], -58.6% (active) in [8], 1.26% (active) in [9] and -11.6% (active) in experiment [10].
As for `C/C(=N/O)c1ccc(F)cc1`, the growth is 5.59% (active) in [1]; 92.7% in experiment [2]; 130% in experiment [3]; 88% in [4]; 64.1% in experiment [5]; 102% in [6]. Moreover, the growth in [7] is 75%; in [8], 119%; in experiment [9] it was 95.3%; in experiment [10] it was 94.9%.
With `CC(=O)OCc1nc(C#N)c(N(C)C)o1`, the growth is 110% in [1]; 99.2% in experiment [2]; 97.8% in [3]; 94.9% in [4]; 87.6% in [5]; 99.6% in experiment [6]. Further, the growth in experiment [7] is 108%; in experiment [8] it was 92.1%; in experiment [9], 92.8%; in experiment [10] it was 99.8%.
On to `O=S(=O)(NCCCNc1nccc(-c2c(-c3ccc(F)c(O)c3)nc3occn23)n1)c1ccccc1`, for which the growth in experiment [1] is 90.5%; in experiment [2], 56.8%; in experiment [3], -0.289% (active); in [4] it was 57.7%; in experiment [5], 70.9%; in experiment [6] it was 97.3%. Also, the growth in experiment [7] was 104%; in experiment [8], 105%; in [9], 29.1%; in experiment [10], 17.2%.
Turning to `Cn1cc(-c2nc(-c3c[nH]c4ccncc34)cs2)c2ccccc21`, the growth in experiment [1] is 44%; in experiment [2], -33.2% (active); in [3], 54%; in experiment [4], 25.2%; in [5], 70.8%; in experiment [6], 77.3%. Also, the growth in experiment [7] was 65.5%; in experiment [8] it was 78.7%; in experiment [9], 91.2%; in experiment [10], -71.5% (active).
As to `CC[C@@H](C(=O)[C@@H](C)[C@@H](O)[C@H](C)[C@@H]1O[C@@H]([C@@H](CC)C(=O)NCCc2ccc(F)cc2)CC[C@@H]1C)C1O[C@]2(C=CC(=O)[C@]3(CC[C@@](C)([C@H]4CC[C@](O)(CC)[C@H](C)O4)O3)O2)[C@H](C)C[C@@H]1C` (stereo not given in full), the growth in [1] is 50.5%; in [2] it was 17%; in experiment [3], 36%; in experiment [4] it was 13.8%; in experiment [5], 42.7%; in experiment [6], 24.2%. The growth in experiment [7] is 18.4%; in experiment [8] it was 47.7%; in [9], 43.5%; in [10], 25.4%.
Take `CCN(CC)c1ccc(/C=C/C(=O)c2ccc(Nc3nc(Nc4ccccc4)nc(Nc4ccccc4)n3)cc2)cc1`: the growth in experiment [1] was 51.6%; in experiment [2], 22.5%; in experiment [3] it was 43.2%; in experiment [4], 52.8%; in experiment [5] it was 10.6%; in [6] it was 62.1%. In addition, the growth is 1.72% (active) in [7], 61.2% in experiment [8], 73.1% in experiment [9] and 54.1% in experiment [10].
As for `O=C1/C(=C/c2ccccc2Br)COc2ccc(O)c(O)c21`, the growth is 13% in [1]; 9.73% (active) in experiment [2]; -8.51% (active) in [3]; 0.858% (active) in [4]; 10.1% in [5]; 10.9% in experiment [6]. In addition, the growth is 62.9% in experiment [7], -25.7% (active) in experiment [8], 19.7% in [9] and 31.5% in [10].
With `CNc1nc(S(=O)c2ccc(C#N)cc2)nc2ccccc12` (stereo not given), the growth in [1] was 40.6%; in experiment [2] it was 24.9%; in experiment [3] it was 54.8%; in [4], 54.8%; in experiment [5], 62.9%; in experiment [6] it was 87.8%. Besides, the growth is 99.5% in [7], 92% in [8], 85.3% in experiment [9] and 71.5% in experiment [10].
As to `O=[N+]([O-])C1C(c2ccccc2)C12c1ccccc1-c1ccccc12` (stereo not given), the growth in experiment [1] is -36.8% (active); in [2] it was -12.5% (active); in experiment [3], 59.4%; in [4], 6.89% (active); in [5] it was -21.8% (active); in experiment [6], 29.3%. The growth in experiment [7] is -23.1% (active); in experiment [8], -12.2% (active); in [9], 40.9%; in [10], -10.2% (active).
With `COC(=O)c1cc(-c2ccccc2)[nH]c1N/N=C/c1c(Cl)cccc1Cl`, the growth was -5.4% (active) in experiment [1]; -21.8% (active) in experiment [2]; -15.2% (active) in [3]; 10.5% in experiment [4]; -18.7% (active) in experiment [5]; 33.1% in experiment [6]. The growth was -59.5% (active) in experiment [7], -33.3% (active) in experiment [8], 51% in [9] and -12.3% (active) in experiment [10].
Regarding `Cc1nnc(NC(=O)c2nc(S(=O)(=O)Cc3ccc(F)cc3)ncc2Cl)s1`, the growth in experiment [1] was 88.2%; in experiment [2], -23.8% (active); in experiment [3], -12.9% (active); in experiment [4] it was 66%; in experiment [5], 87.3%; in experiment [6], 90.5%. For the same molecule, the growth in experiment [7] was 99.5%; in experiment [8], 83.8%; in [9], 40.6%; in experiment [10] it was 83.8%.
Take `CNC(=O)c1cc(Oc2ccc3nc(NC(C)=O)sc3c2)ccn1`: the growth in experiment [1] is 101%; in [2], 81.8%; in [3], 92.7%; in [4] it was 98.7%; in [5] it was 115%; in [6], 97.4%. In addition, the growth was 95.2% in experiment [7], 94.3% in [8], 102% in experiment [9] and 101% in experiment [10].
As for `O=C1/C(=C/c2ccc(Cl)cc2)COc2ccc(O)cc21`, the growth was 89.7% in experiment [1]; 2.41% (active) in [2]; 94.9% in experiment [3]; 86% in experiment [4]; 97.9% in experiment [5]; 79.3% in [6]. Besides, the growth in experiment [7] is 101%; in experiment [8], 88.1%; in [9], 104%; in experiment [10], 86%.
As to `CC1Cc2c(Cl)ncnc2N(C)c2ccc(F)cc21` (stereo not given), the growth is 110% in experiment [1]; 99.5% in [2]; 91.3% in [3]; 98.9% in experiment [4]; 104% in experiment [5]; 93.8% in experiment [6]. Besides, the growth in experiment [7] is 91.2%; in experiment [8], 97.5%; in experiment [9], 70.3%; in experiment [10] it was 91.5%.
For the molecule `Nc1ncnc2c1N=C(c1ccc3c(c1)OCO3)CC(c1cccc(Nc3ccnc4cc(Cl)ccc34)c1)N2` (stereo not given), the growth in experiment [1] was 63.1%; in [2] it was 2.1% (active); in experiment [3], 97.3%; in [4], 70.1%; in experiment [5] it was 72.2%; in [6], 69.3%. The growth in [7] is 46.6%; in experiment [8] it was 86.3%; in experiment [9], 59.3%; in experiment [10], 57.3%.
For `O=C(c1ccc(Cl)cc1)N1CCN(c2ccnc3cc(Cl)ccc23)CC1`, the growth in [1] was 112%; in experiment [2], 77.1%; in experiment [3] it was 84.4%; in [4] it was 89.1%; in experiment [5], 77.5%; in experiment [6], 100%. For the same molecule, the growth is 95.8% in experiment [7], 100% in [8], 91% in experiment [9] and 98% in experiment [10].
Turning to `COc1ccc(/C=N/C2=C(C#N)C(c3cccc(Cl)c3)c3c(ccc4ccccc34)O2)cc1` (stereo not given), the growth in experiment [1] was 55.7%; in experiment [2], 11.1%; in experiment [3], 44.5%; in [4], 38%; in experiment [5], 26.5%; in [6] it was 45.9%. The growth in [7] was 21.8%; in experiment [8], 7.29% (active); in experiment [9], 62.6%; in experiment [10] it was 15.6%.
For the molecule `O=S(=O)(Nc1ccccc1)c1ccc(C2CC3(Cl)C(Cl)=C(Cl)C2(Cl)C3(Cl)Cl)cc1` (stereo not given), the growth in experiment [1] was 66.4%; in [2] it was 27%; in [3], 35.1%; in experiment [4], 59.3%; in [5] it was 32.9%; in experiment [6] it was 57.2%. The growth in experiment [7] is 8.38% (active); in experiment [8], 72.9%; in experiment [9], 36.8%; in experiment [10], 52.6%.
Turning to `COc1cc(CNC(=O)CCCC/C=C/C(C)C)ccc1OCc1nnc(Nc2ccc([N+](=O)[O-])cc2)o1`, the growth in [1] is 62%; in experiment [2], 59.6%; in experiment [3], 69.6%; in experiment [4], 67.1%; in [5] it was 54.1%; in experiment [6], 79.7%. Further, the growth in experiment [7] was 64.9%; in [8] it was 70.2%; in [9], 77.6%; in experiment [10] it was 66.4%.
For `N=C(N)c1ccc(-c2ccc(-c3ccc(Cl)cc3)s2)nc1`, the growth in experiment [1] was -94.8% (active); in experiment [2], -45.1% (active); in experiment [3], 87.3%; in [4], -47% (active); in [5], 60.1%; in experiment [6], 57.6%. Moreover, the growth was 27.1% in experiment [7], -55.2% (active) in experiment [8], 82.3% in [9] and 17.9% in experiment [10].
